Test results from PubChem BioAssay (Tox21).
Where “and” joins values, the source holds several entries; their conditions need not be identical. Identical values can stand only once. Inconclusive results are not listed. Calls of active or inactive are those of the source. Unless noted, calls come from the whole dose curve; as a rule, active = well fitted curve in the direction sought with a large enough effect in the repeat runs; inconclusive = weak or mixed curves; inactive = no such curve, though single readings can be large; an effect the other way counts as inactive or inconclusive.

What was measured:
[1] = target: Thyrotropin receptor (Homo sapiens) (UniProt P16473); test: qHTS assay to identify small molecule antagonists of the thyroid stimulating hormone receptor (TSHR) signaling pathway (AID 1259385; calls by dose curve; note: nearly all actives have a fitted effect of over 20% in size)
Method in brief: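 Antagonist mode: compound-treated TSHR-expressing HEK293 cells were stimulated with 1.5 ng/mL TSH (final) in presence of Ro20-1724 for 30 min at RT. HTRF cAMP detection after 1 h; each compound tested at 15 concentrations, triplicate.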

[2] = qHTS assay to identify small molecule agonists of the estrogen receptor alpha (ER-alpha) signaling pathway in the presence of an antagonist - cell viability counter screen (AID 1259386);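 note: cells exposed to compounds for 22 h at 37 °C before the viability read; nearly all actives have a fitted effect of over 30% in size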; note: potency is the fitted concentration of half-maximal effect
Method in brief: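 Viability counter screen using VM7Luc4E2 (full-length ER-alpha, four ERE-luciferase). The cells were treated with compounds alongside ICI-182,780 10.0nM for 22hr, and live-cell protease fluorescence was quantified with CellTiter-Fluor.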

[3] = target: Progesterone receptor (Homo sapiens) (UniProt P06401); test: qHTS assay to identify small molecule antagonists of the progesterone receptor (PR) signaling pathway (AID 1346795; active = well fitted inhibition curve with a large enough effect in the signal ratio in the repeat runs, not every such curve was filed as active; the % refers to the signal ratio)
Method in brief: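 Antagonist mode: compounds tested against 1 nM (final) promegestone stimulation in HEK293T cells expressing PR-UAS-bla reporter, 16 hr at 37C, 5% CO2; beta-lactamase activity detected via B/G FRET substrate after 2 hr at room temperature.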

[4] = qHTS assay to identify small molecule antagonists of the progesterone receptor (PR) signaling pathway - cell viability counter screen (AID 1346798); note: series mostly up to about 92 µM; nearly all actives have a fitted effect of over 50% in size
Method in brief: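 Counter screen for cytotoxicity: viability of PR-UAS-bla HEK293T cells was measured with CellTiter-Glo luminescence following 16 hr compound exposure in the presence of R5020.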

[5] = qHTS assay to identify small molecule agonists of the progesterone receptor (PR) signaling pathway - cell viability counter screen (AID 1346799; calls by dose curve; note: nearly all actives have a fitted effect of over 45% in size)
Method in brief: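 Cells (PR-UAS-bla HEK293T) are plated at 3,000/well in 2% charcoal-stripped FBS medium, rested 6 hr, dosed and incubated 16 hr at 37C. CellTiter-Glo is then added and luminescence measured after 30 min at room temperature.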

[6] = qHTS assay to identify small molecule antagonists of the TGF-beta/Smad signaling pathway - cell viability counter screen (AID 1346824); note: nearly all actives have a fitted effect of over 50% in size; note: potency is the fitted concentration of half-maximal effect
Method in brief: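 Cytotoxicity counter-screen run in the same wells as the beta-lactamase Smad reporter read: CellTiter-Glo luminescence after 30 min at room temperature. HEK 293T SBE-bla cells had 5 hr compound exposure at 37 C with TGF-beta1 (0.25 ng/mL stock).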

[7] = qHTS assay to identify small molecule agonists of the TGF-beta/Smad signaling pathway - cell viability counter screen (AID 1346829); note: nearly all actives have a fitted effect of over 45% in size; note: potency is the fitted concentration of half-maximal effect
Method in brief: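 Tox21 qHTS format: SBE-bla HEK 293T cells treated with DMSO-dissolved compounds for 5 hr; CellTiter-Glo luminescence after 30 min at room temperature.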

[8] = qHTS assay to identify small molecule agonists of the TGF-beta/Smad signaling pathway (AID 1346859; active = well fitted activation curve with a large enough effect in the signal ratio in the repeat runs, not every such curve was filed as active; the % refers to the signal ratio; note: series mostly up to about 77 µM)
Method in brief: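 Reporter line: HEK 293T with stably integrated SBE-controlled beta-lactamase. Compound exposure lasts 5 hr at 37 C and 5% CO2; substrate loading follows for 2 hr at room temperature, with emission read at 460 and 530 nm.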

[9] = target: Thyrotropin-releasing hormone receptor (Homo sapiens) (UniProt P34981); test: qHTS assay to identify small molecule antagonists of the thyrotropin-releasing hormone receptor (TRHR) signaling pathway (AID 1346877; active = well fitted inhibition curve with a large enough effect in the repeat runs, not every such curve was filed as active; note: series mostly up to about 51 µM)
Method in brief: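 Following an 18 h incubation at 37 °C and a 2 h calcium dye load, TRHR-HEK293 cells were exposed to compound (5 min, room temperature) and challenged with TRH, 1 nM final.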

[10] = target: Thyrotropin-releasing hormone receptor (Homo sapiens) (UniProt P34981); test: qHTS assay to identify small molecule agonists of the thyrotropin-releasing hormone receptor (TRHR) signaling pathway (AID 1346891; calls by dose curve;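 note: HEK293 cells expressing TRHR with calcium dye readout; series mostly up to about 58 µM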)
Method in brief: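 Cells: TRHR-Hek293, seeded and incubated 18 h. Dye loading: 2 h at 37 °C. Compound added from DMSO stock by pin tool. Read-out: kinetic calcium fluorescence over 3 min.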

[11] = Human pregnane X receptor (PXR) small molecule agonists, qHTS cell viability counter screen (AID 1346977); note: nearly all actives have a fitted effect of over 50% in size; note: potency is the fitted concentration of half-maximal effect
Method in brief: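 Cytotoxicity counter screen run in the same wells as the PXR luciferase assay, using PXR-Luc HepG2 cells in charcoal-stripped serum medium. Viability: CellTiter-Fluor fluorescence after 24hr compound treatment.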

[12] = Caspase-3/7 induction in HepG2 cells by small molecules, qHTS assay (AID 1346978); note: nearly all actives have a fitted effect of over 15% in size
Method in brief: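 Caspase-3/7 induction was measured by Caspase-Glo 3/7 luminescence (30 min, room temperature) after a 17 hr compound exposure of wild-type HepG2 cells seeded at 2,000 per well and pre-incubated 5 hr.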

[13] = Caspase-3/7 induction in CHO-K1 cells by small molecules, qHTS cell viability counter screen (AID 1346979); note: nearly all actives have a fitted effect of over 35% in size; note: potency is the fitted concentration of half-maximal effect
Method in brief: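 Cytotoxicity counter screen run in parallel with the caspase-3/7 assay: CHO-K1 cells, 16hr compound treatment at 37C, then CellTiter-Fluor for 1hr before fluorescence reading.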

[14] = Caspase-3/7 induction in CHO-K1 cells by small molecules, qHTS assay (AID 1346980); note: nearly all actives have a fitted effect of over 15% in size
Method in brief: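 Luminescent Caspase-Glo 3/7 read (30min, room temperature) quantified apoptosis induction. Cells were wild-type CHO-K1, treated with compound for 17hr at 37 C and 5% CO2.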

[15] = Caspase-3/7 induction in HepG2 cells by small molecules, qHTS cell viability counter screen (AID 1346981); note: nearly all actives have a fitted effect of over 30% in size; note: potency is the fitted concentration of half-maximal effect
Method in brief: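 Viability determined by CellTiter-Fluor fluorescence in HepG2 wells also used for the luminescent Caspase-Glo 3/7 read. Compounds were present for 16 hr at 37 C, 5% CO2 before reagent addition.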

[16] = target: Nuclear receptor subfamily 1 group I member 2 (Homo sapiens) (UniProt O75469); test: Human pregnane X receptor (PXR) small molecule agonists, qHTS assay (AID 1346982); note: nearly all actives have a fitted effect of over 35% in size; note: potency is the fitted concentration of half-maximal effect
Method in brief: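 Compound-induced hPXR transactivation of a CYP3A4 luciferase reporter was scored in HepG2 PXR-Luc cells over 24 hr at 37 C, 5% CO2, by luminescence.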

[17] = target: Progesterone receptor (Homo sapiens) (UniProt P06401); test: qHTS assay to identify small molecule agonists of the progesterone receptor (PR) signaling pathway (AID 1346784; calls by dose curve; note: nearly all actives have a fitted effect of over 30% in size)
Method in brief: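 Cells (PR-UAS-bla HEK 293T, GripTite) were plated in assay medium containing 2% charcoal-stripped FBS and incubated 6 hr. Test compounds in DMSO were added for 16 hr at 37C. FRET substrate was then loaded for 2 hr at room temperature before fluorescence reading.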

[18] = target: Nuclear receptor subfamily 1 group I member 2 (Rattus norvegicus) (UniProt Q9R1A7); test: Rat pregnane X receptor (rPXR) activation by small molecules, qHTS assay (AID 1346983); details: rPXR luciferase reporter cells, One-Glo luminescence, 24 h; max activation: active compounds read high; note: nearly all actives have a fitted effect of over 20% in size
Method in brief: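 Luminescent readout (One-Glo luciferase, 30 min room temperature) followed 24 hr compound treatment at 37 C of rPXR cells plated 2,000 per well and preincubated 5hr; qHTS format with compounds delivered in DMSO.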

[19] = target: Nuclear receptor subfamily 1 group I member 2 (Homo sapiens) (UniProt O75469); test: CYP3A4 induction through human pregnane X receptor (PXR) by small molecules, qHTS assay (AID 1346984); note: nearly all actives have a fitted effect of over 40% in size
Method in brief: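 Readings come from a luciferase reporter: DPX-2 cells, which are HepG2 cotransfected with PXR and a CYP3A4-promoter construct, were exposed to test compounds for 24 h at 37C before One-Glo detection.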

[20] = target: Nuclear receptor subfamily 1 group I member 2 (Homo sapiens) (UniProt O75469); test: Human pregnane X receptor (PXR) activation by small molecules, qHTS assay (AID 1346985); note: nearly all actives have a fitted effect of over 40% in size
Method in brief: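 DPX-2 cells (HepG2 co-transfected with a PXR response element and a CYP3A4-promoter luciferase construct) were seeded at 2,000 per well, rested 5 hr at 37C, then exposed to DMSO-dissolved compounds for 24 hr. Activation was read as luciferase luminescence.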
% is set by controls: 0 for no effect and ±100 for the full control effect.

Progesterone receptor (Homo sapiens), sequence (P06401 whole entry, looked up): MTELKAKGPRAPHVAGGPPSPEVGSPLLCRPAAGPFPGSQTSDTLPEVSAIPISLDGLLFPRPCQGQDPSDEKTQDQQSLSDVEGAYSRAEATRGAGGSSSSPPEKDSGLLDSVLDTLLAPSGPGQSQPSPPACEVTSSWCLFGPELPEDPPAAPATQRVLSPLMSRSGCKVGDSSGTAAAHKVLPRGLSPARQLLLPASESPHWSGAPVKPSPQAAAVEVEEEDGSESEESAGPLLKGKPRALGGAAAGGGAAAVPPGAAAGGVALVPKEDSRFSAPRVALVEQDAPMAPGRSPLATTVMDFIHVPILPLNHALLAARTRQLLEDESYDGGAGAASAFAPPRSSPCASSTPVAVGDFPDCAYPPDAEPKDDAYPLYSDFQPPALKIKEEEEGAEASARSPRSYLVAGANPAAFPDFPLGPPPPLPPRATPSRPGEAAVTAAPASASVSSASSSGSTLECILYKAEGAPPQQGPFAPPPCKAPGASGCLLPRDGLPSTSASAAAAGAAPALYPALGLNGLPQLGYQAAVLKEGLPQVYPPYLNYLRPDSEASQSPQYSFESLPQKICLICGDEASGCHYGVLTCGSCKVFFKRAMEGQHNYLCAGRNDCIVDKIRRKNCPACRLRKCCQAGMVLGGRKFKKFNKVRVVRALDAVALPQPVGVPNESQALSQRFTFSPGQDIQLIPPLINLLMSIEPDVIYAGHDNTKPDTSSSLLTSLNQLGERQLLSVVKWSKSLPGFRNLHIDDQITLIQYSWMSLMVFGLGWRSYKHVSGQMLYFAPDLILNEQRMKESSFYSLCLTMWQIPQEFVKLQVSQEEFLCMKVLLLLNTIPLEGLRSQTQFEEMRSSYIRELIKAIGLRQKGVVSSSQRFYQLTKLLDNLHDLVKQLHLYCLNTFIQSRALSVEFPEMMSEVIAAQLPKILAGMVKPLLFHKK
Nuclear receptor subfamily 1 group I member 2 (Homo sapiens), sequence (O75469 whole entry, looked up): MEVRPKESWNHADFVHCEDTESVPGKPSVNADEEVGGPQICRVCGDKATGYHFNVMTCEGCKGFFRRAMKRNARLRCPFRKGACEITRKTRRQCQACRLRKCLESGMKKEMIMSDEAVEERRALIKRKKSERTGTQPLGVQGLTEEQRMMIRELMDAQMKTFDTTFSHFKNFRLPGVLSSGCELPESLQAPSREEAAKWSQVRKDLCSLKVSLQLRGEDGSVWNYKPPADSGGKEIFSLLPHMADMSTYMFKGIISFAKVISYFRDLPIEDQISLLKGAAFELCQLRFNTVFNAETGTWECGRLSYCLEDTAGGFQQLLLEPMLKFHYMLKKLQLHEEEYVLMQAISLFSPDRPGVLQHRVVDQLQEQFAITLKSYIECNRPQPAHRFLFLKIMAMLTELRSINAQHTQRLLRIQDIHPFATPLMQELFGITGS
Thyrotropin-releasing hormone receptor (Homo sapiens), sequence (P34981 whole entry, looked up): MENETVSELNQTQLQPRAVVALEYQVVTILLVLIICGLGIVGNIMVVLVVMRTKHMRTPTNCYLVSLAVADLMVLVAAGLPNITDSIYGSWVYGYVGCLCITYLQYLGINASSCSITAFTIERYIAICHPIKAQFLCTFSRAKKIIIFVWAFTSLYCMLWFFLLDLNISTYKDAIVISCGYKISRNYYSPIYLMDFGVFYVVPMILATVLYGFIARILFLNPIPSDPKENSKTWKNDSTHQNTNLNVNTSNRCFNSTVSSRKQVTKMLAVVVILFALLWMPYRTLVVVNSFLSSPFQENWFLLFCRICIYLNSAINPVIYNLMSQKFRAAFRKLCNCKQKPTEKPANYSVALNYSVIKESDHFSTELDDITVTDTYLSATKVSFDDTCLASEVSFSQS
Thyrotropin receptor (Homo sapiens), sequence (P16473 whole entry, looked up): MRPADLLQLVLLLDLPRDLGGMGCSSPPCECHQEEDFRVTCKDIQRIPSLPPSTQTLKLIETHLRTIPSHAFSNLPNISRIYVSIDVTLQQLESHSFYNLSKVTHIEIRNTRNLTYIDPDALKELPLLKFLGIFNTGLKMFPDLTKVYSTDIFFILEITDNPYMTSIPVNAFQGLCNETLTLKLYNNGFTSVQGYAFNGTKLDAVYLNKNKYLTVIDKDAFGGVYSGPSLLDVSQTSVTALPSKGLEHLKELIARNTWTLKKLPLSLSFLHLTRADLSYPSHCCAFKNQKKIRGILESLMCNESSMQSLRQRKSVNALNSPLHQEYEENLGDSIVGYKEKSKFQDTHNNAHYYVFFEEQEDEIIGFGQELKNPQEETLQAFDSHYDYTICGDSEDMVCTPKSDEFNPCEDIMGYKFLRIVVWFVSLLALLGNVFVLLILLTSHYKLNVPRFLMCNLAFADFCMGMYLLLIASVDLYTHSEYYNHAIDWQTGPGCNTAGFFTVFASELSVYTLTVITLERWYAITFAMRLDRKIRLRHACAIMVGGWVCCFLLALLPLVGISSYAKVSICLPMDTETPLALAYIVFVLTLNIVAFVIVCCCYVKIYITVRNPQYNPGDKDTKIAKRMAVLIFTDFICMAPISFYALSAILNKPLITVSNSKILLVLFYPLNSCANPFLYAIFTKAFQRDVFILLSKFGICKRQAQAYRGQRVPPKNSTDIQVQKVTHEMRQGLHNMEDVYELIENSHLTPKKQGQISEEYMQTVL
Nuclear receptor subfamily 1 group I member 2 (Rattus norvegicus), sequence (Q9R1A7 whole entry, looked up): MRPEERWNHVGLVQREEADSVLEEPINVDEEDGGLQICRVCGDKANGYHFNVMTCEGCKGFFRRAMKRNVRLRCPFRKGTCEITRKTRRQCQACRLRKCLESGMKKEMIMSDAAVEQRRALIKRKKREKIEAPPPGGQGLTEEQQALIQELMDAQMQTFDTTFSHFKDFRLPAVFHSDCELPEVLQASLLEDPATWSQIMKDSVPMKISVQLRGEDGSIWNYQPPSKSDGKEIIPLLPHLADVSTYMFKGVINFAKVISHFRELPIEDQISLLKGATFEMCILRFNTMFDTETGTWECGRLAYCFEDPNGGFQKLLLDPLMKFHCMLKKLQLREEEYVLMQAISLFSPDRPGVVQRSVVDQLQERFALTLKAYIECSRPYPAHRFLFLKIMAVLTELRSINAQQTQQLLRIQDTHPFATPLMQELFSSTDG

CCOCCOCCO
inactive: Potency [1] | Potency [2] | Potency [3] | Potency [4] | Potency [5] | Potency [6] | Potency [7] | outcome [8] | Potency [9] | Potency [10] | Potency [11] | Potency [12] | Potency [13] | Potency [14] | Potency [15] | Potency [16]

Cc1ccc2c(n1)Oc1ccc(C(C)C(=O)OCC(=O)N(C)C)cc1C2 (stereo not drawn)
active: Potency [16] 21.1 µM and 11.9 µM
inactive: Potency [1] | Potency [2] | Potency [3] | Potency [4] | Potency [5] | Potency [7] | outcome [8] | Potency [9] | Potency [10] | Potency [12] | Potency [13] | Potency [14] | Potency [15]

Cc1c(OCC(F)(F)F)ccnc1CS(=O)c1nc2ccccc2[nH]1 (stereo not drawn)
inactive: Potency [1] | Potency [17] | Potency [7] | outcome [8] | Potency [9] | Potency [10] | Potency [11] | Potency [12] | Potency [14]

CC(=O)Oc1ccccc1C(=O)Nc1ncc([N+](=O)[O-])s1
active: Potency [2] 24.8 µM and 23.7 µM | Potency [6] 14.1 µM and 8.49 µM | Potency [7] 11.2 µM | Potency [11] 12.4 µM and 16.8 µM | Potency [13] 12.4 µM and 18.8 µM | Potency [15] 15.7 µM and 21.1 µM | Potency [16] 11.1 µM and 2.11 µM
inactive: Potency [1] | Potency [9] | Potency [10] | Potency [12] | Potency [14] | max activation [18] -18.4% | Potency [19] | Potency [20]

COC(=O)Nc1nc2ccc(S(=O)c3ccccc3)cc2[nH]1 (stereo not drawn)
active: Potency [13] 8.41 µM | Potency [16] 68.5 µM and 8.41 µM
inactive: Potency [2] | Potency [4] | Potency [5] | Potency [6] | Potency [7] | outcome [8] | Potency [9] | Potency [10] | Potency [11] | Potency [12] | Potency [14]

c1ccc2sc(SSN3CCOCC3)nc2c1
active: Potency [13] 61 µM and 61.1 µM | Potency [16] 61 µM and 68.6 µM
inactive: Potency [2] | Potency [4] | Potency [5] | Potency [7] | outcome [8] | Potency [9] | Potency [10] | Potency [11] | Potency [12] | Potency [14] | Potency [15]

Nc1ncn([C@@H]2O[C@H](CO)[C@@H](O)[C@H]2O)c(=O)n1
active: Potency [11] 3.06 µM and 3.76 µM | Potency [13] 2.17 µM and 2.98 µM | Potency [15] 1.72 µM and 2.98 µM | Potency [16] 4.33 µM and 10.6 µM
inactive: Potency [1] | Potency [2] | Potency [4] | Potency [5] | Potency [6] | Potency [7] | outcome [8] | Potency [9] | Potency [10] | Potency [12] | Potency [14] | max activation [18] -11.1% | Potency [19] | Potency [20]
